Source: PubChem BioAssay
FAS-TE inh – inhibitors of human fatty acid synthase thioesterase domain; recombinant FAS-TE, OMFH fluorogenic substrate, fluorescence endpoint; P49327; inhibition, % at 15 µM; AID 602261; actives 0.67% (n = 360,000);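 active = compounds whose normalised, plate-corrected inhibition of enzyme fluorescence in the single-dose primary screen is 50% or more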;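 note: 0% = DMSO with enzyme and 100% = substrate without enzyme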
A3G deaminase – blocks human APOBEC3G single-stranded DNA deamination | Q9HC16 | recombinant A3G, ssDNA deamination FAM/TAMRA fluorescence | inhibition, % at 20 µM | actives 0.28% (n = 330,000) | AID 493012;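 active = inhibition of at least 40% at 20 µM, with no more than 30% in the related APOBEC3A deaminase screen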;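 note: plate controls were DMSO wells with A3G for no effect and wells lacking A3G enzyme for full effect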
GC-B act – GC-B (human) receptor activation; AID 1920062; actives 0.11% (n = 370,000); activation, % at 10 µM; HEK293-GC-B cells, CNP EC30, cGMP TR-FRET; 0% at EC30 CNP, 100% saturating CNP;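 active = activation at 10 µM reaching about 35% in either raw or pattern-adjusted values, limit read from the data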
A3A deaminase – inhibitors of human APOBEC3A DNA deaminase. actives 0.41% (n = 330,000). recombinant A3A, FAM/TAMRA ssDNA deamination fluorescence. inhibition, % at 20 µM. P31941;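 active = at least 40% inhibition at 20 µM here, with at most 30% in a related deaminase screen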;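 note: plate controls were A3A with DMSO for no effect and wells lacking A3A enzyme for full effect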
GC-A act – GC-A (human) enzyme activation | activation, % at 10 µM | actives 0.14% (n = 370,000) | HEK293 GC-A cells, cGMP TR-FRET, EC30 ANP; 0% at EC30 ANP, 100% saturating ANP; in the data active = activation above about 40%
APOBEC3G confirm – confirmation of human APOBEC3G DNA deaminase inhibitors | inhibition, % at 20 µM | shares compounds with A3G deaminase | actives 72% (n = 890) | AID 493152 | recombinant A3G ssDNA deaminase, UDG/FAM-TAMRA fluorescence;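 active = inhibition reaching a set limit in any replicate at 20 µM, the limit being 80% of the first screen's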
UDG ctr A3G – inhibits E. coli UDG, flagging false APOBEC3G inhibitors; UDG counterscreen, FAM/TAMRA oligo fluorescence; 710 tested, under 10 active; AID 504715; inhibition, % at 20 µM; shares compounds with A3G deaminase;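 active = compounds giving 40% or more inhibition at 20 µM in any one of the three replicates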;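 note: plate controls were DMSO wells with UDG and oligo for no effect and DMSO wells lacking both for full effect; inhibitors lower the FAM signal released by uracil excision and alkaline cleavage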
Target sequence (P12295 whole entry, looked up): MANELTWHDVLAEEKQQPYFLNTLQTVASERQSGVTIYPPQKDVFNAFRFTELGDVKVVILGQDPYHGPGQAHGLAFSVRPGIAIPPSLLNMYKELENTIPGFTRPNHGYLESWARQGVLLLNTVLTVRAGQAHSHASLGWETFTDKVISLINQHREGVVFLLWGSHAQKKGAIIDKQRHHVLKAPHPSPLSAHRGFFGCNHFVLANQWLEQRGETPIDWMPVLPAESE
Numbers without * were called inactive. Hits are enriched below; roughly 1.4% of the tested compounds scored in any of these assays.

Screening CC(C)C(=O)NC(c1cccs1)c1cc([N+](=O)[O-])c2cccnc2c1O (stereo not drawn) returned FAS-TE inh 15, A3G deaminase 54*, A3A deaminase 2, APOBEC3G confirm 13* and UDG ctr A3G -1.
`Cc1ccccc1N=Cc1cccc(O)c1O` gave FAS-TE inh -6, A3G deaminase 70*, A3A deaminase 10 and APOBEC3G confirm 51*.
`Cc1ccccc1CS(=O)(=O)Cc1ccc(C(=O)Nc2ccc(F)cc2)o1` gave GC-B act 5 and GC-A act -2.
For CCSc1nc2cc(S(=O)(=O)N3CCOCC3)ccc2o1 the results were FAS-TE inh -4, A3G deaminase 62*, GC-B act -1, A3A deaminase 11, GC-A act 11, APOBEC3G confirm 45* and UDG ctr A3G 5.
For CCOC(=O)N1CCc2c(sc(N)c2C#N)C1 the results were A3G deaminase 49*, GC-B act -2, A3A deaminase 0, GC-A act 2 and APOBEC3G confirm 36*.
`COCCNc1nnnc2c1sc1nc(N3CCOCC3)c3c(c12)CC(C)(C)OC3` gave FAS-TE inh 3, A3G deaminase -3, GC-B act 28, A3A deaminase -11 and GC-A act 29.
For CC1(C)CC(=O)C=C(c2ccc(-c3ccccc3)cc2)C1=O the results were FAS-TE inh 22, GC-B act 0 and GC-A act 11.
Screening CC(C)Cn1c(-c2ccc(Br)o2)n[nH]c1=S returned FAS-TE inh 3, A3G deaminase 41*, GC-B act 6, A3A deaminase -4, GC-A act 2, APOBEC3G confirm 76* and UDG ctr A3G -4.
For O=C(Nc1ccc(Cl)c(Cl)c1)C1CCCN1S(=O)(=O)c1cccc2cccnc12 (stereo not drawn) the results were GC-B act -12 and GC-A act -7.
For Cc1c(O)cc2c(c1O)C(=O)CC(c1ccc(O)cc1)O2 (stereo not drawn) the results were FAS-TE inh 8, A3G deaminase 56*, GC-B act -1, A3A deaminase 29, GC-A act -2 and APOBEC3G confirm 69*.
For O=C(/C=C(\Nc1ccc(Br)c(F)c1)c1ccccc1)c1ccccc1 the results were GC-B act 3 and GC-A act 3.
For CCOc1ccc(-n2c(N)c(C(=O)N3CCN(C)CC3)sc2=S)cc1 the results were FAS-TE inh -14, A3G deaminase -2, GC-B act 1, A3A deaminase -3 and GC-A act 4.
For Cc1ccc(C(=O)Nc2sc(C)c(C)c2C(=O)c2ccccc2)cc1 the results were FAS-TE inh 28, A3G deaminase 40*, GC-B act -4, A3A deaminase 3, GC-A act 3, APOBEC3G confirm 29* and UDG ctr A3G -3.
Screening CC(=O)/C(=N/Nc1cccc(C)c1)N1CCOCC1 returned FAS-TE inh -4, A3G deaminase 45*, GC-B act 0, A3A deaminase -3, GC-A act 3, APOBEC3G confirm 3 and UDG ctr A3G -3.
For COc1cc(-c2nc(=S)[nH][nH]2)cc(OC)c1OC the results were FAS-TE inh -6, A3G deaminase 62*, GC-B act 1, A3A deaminase -5, GC-A act 3, APOBEC3G confirm 94* and UDG ctr A3G -1.
Screening O=C(COC(=O)CCCN1C(=O)c2cccc3cccc(c23)C1=O)Nc1cccc(C(F)(F)F)c1 returned FAS-TE inh 18, A3G deaminase 56*, GC-B act 1, A3A deaminase 0, GC-A act 0 and APOBEC3G confirm 0.
